Only some compounds are listed: those with a hit (about 5.1% of all), similar ones and a draw of the others.
S1P4 antag – S1P4 receptor antagonists, primary screen, cell-based; AID 1510, 2009; inhibition, % at 4.98 µM; S1P4-expressing cells, antagonist mode, reporter read-out; hit rate 0.26% among 220,000; Sphingosine 1-phosphate receptor 4 (Homo sapiens), O95977; in the data active = inhibition above about 29%
S1P3 antag-1 – S1P3 receptor antagonists, primary screen, cell-based; CHO S1P3 NFAT-BLA reporter, FRET fluorescence, antagonist mode; inhibition, % at 4.98 µM; hit rate 0.27% among 170,000; AID 485, 2006;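 active = inhibition above the plate cutoff, the mean inhibition of test wells on that plate plus 3 SD, cut at about 28% in these data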;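 note: cells challenged with S1P at its EC80 of 0.8 µM; blue over green emission ratio from cleaved BLA substrate after 4 h stimulation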
Cl transport mod – KCC2 cotransporter modulators, thallium flux, primary screen, cell-based, HEK293 KCC2, FluoZin-2 fluorescence, MLSMR. AID 1456, 2008. KCC2 cells, thallium flux FluoZin-2 fluorescence. hit rate 2.2% among 190,000. B-score of Tl+ flux slope (higher = more flux/activation; lower = inhibition) at 10 µM. Solute carrier family 12 member 5 (Homo sapiens), Q9H2X9;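 active = thallium flux slope and its plate-corrected score both differing from the plate sample mean at a set confidence after two filtering rounds, in either direction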;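 note: slope of fluorescence scaled to starting intensity during 10 to 20 s after thallium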
ROMK primary – ROMK potassium channel modulators, primary screen, cell-based, thallium flux, MLSMR library; ATP-sensitive inward rectifier potassium channel 1 (Homo sapiens), P48048; hit rate 2% among 130,000; Tet-inducible ROMK, thallium flux fluorescence; actives lie on both sides; AID 1918, 2009; B-score at 10 µM;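 active = signal ratio slope over the read window, or its plate-corrected B-score, at least 3 SD from the plate mean, either direction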;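 note: B-score of the F/F0 ratio slope over 7 to 12 s after thallium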
Target sequence (P48048 whole entry, looked up): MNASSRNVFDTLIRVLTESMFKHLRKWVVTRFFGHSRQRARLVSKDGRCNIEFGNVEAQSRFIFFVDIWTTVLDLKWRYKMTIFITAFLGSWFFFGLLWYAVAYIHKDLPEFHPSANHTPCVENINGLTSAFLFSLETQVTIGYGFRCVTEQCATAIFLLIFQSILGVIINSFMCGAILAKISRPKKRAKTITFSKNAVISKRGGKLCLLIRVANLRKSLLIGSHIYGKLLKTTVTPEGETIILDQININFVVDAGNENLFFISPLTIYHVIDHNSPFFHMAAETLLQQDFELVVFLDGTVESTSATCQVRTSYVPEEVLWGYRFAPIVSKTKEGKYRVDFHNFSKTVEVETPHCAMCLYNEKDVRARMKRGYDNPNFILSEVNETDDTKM
RAM inhibit – inhibitors of the yeast RAM network, primary screen, dse1pr::URA3 reporter, 5-FOA selection | S. cerevisiae dse1pr::URA3 reporter, 5-FOA growth OD615, 2 d; analog-sensitive cbk1-as2 kinase mutant strain | inhibition, % at 50 µM | hit rate 1.8% among 190,000;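 active = inhibition above a set limit, 3 SD over mean compound inhibition, cut at about 8.4% in these data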;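 note: inhibition rescues growth on 5-FOA so higher OD means more RAM inhibition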
S1P4 agonist – S1P4 receptor agonists, primary screen, cell-based | hit rate 0.35% among 220,000 | activation, % at 4.98 µM | S1P4-expressing cell line, agonist reporter assay | AID 1509, 2009; in the data active = activation above about 11%
S1P3 antag-2 – S1P3 receptor antagonists, retest, confirmation, cell-based; shares compounds with S1P3 antag-1; CHO S1P3 NFAT-BLA reporter, FRET, antagonist mode; inhibition, % at 4.98 µM; hit rate 30% among 240;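 active = inhibition above the hit threshold that was computed for the earlier primary screen, cut at about 30% in these data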
Each line names hits and unclear results; the compound was inactive in the other large screens (follow-up assays come after a bar, where shown); ! = a repeat was not active.

Cc1ccc(NC(=O)C(OC(=O)c2ccccc2Cl)c2ccccc2)cc1Cl (centres undefined)	S1P3 antag-1 29, RAM inhibit 8.9 | S1P3 antag-2 40
Cc1c(Cl)cn2c(=O)cc(CN(C)Cc3nc4ccccc4c(=O)[nH]3)nc2c1Cl	S1P3 antag-1 34 | S1P3 antag-2 inactive
COn1c(=O)c(-c2cccs2)[n+]([O-])c2ccccc21	none (no result: S1P3 antag-1, ROMK primary)
Cc1cc(C(=O)OC(C(=O)Nc2ccc(C)c(Cl)c2)c2ccccc2)c(C)o1 (centres undefined)	S1P3 antag-1 53 | S1P3 antag-2 40
Cc1ccc(NC(=O)C(c2ccccc2)C2CCCC2)cc1 (centres undefined)	S1P3 antag-1 60 (no result: ROMK primary) | S1P3 antag-2 70
CC(C)OP(=O)(OC(C)C)/C(C=O)=N\Nc1ccc([N+](=O)[O-])cc1	none (no result: RAM inhibit)
COc1ccc(NC(=O)Nc2ccc(F)c(F)c2)c(OC)c1	none
CCn1c(O)c(C=C2N=c3ccccc3=N2)sc1=S	none
CCO[C@H]1OC(C(=O)NCc2ccccc2)=C[C@@H](C2CC2)[C@@H]1CCCO	none (no result: ROMK primary)
CCC(C(=O)c1ccccc1)N(C(=O)c1ccccc1Cl)N1C(=O)C2C3C=CC(C3)C2C1=O (centres undefined)	none (no result: S1P3 antag-1, ROMK primary)
Cc1cccc(NC(=O)Cn2cnc3c(oc4nc5c(cc43)COC(C)(C)C5)c2=O)c1	RAM inhibit 8.5 (no result: ROMK primary)
O=C1OC(Nc2ccc(F)c([N+](=O)[O-])c2)c2ccccc21 (centres undefined)	none (no result: RAM inhibit)
COn1c(-c2ccc(Cl)cc2)nc2ccc(Cl)cc21	RAM inhibit 11 (no result: S1P3 antag-1, ROMK primary)
O=C(Nc1ccc2ccccc2c1)C(c1ccccc1)C1CCCC1 (centres undefined)	S1P3 antag-1 55 (no result: ROMK primary) | S1P3 antag-2 66
Cc1ccc(N=Nc2c(N)[nH]n3c(=O)cc(-c4ccccc4)nc23)cc1	RAM inhibit 8.7 (no result: S1P3 antag-1)
CC(C)(C)c1ccc(CNc2ccc([N+](=O)[O-])cn2)cc1	S1P3 antag-1 30 | S1P3 antag-2 inactive
COc1ccc(NS(=O)(=O)c2cccc(NC(=O)c3ccc(Cl)nc3)c2)cc1	S1P3 antag-1 33 | S1P3 antag-2 inactive
Cc1ccc(Oc2ccc(C=O)cn2)cc1	S1P3 antag-1 34 | S1P3 antag-2 inactive
O=C(Nc1ccccc1Cl)c1ccc(COc2ccc3c(c2)CCC3)cc1	RAM inhibit 11 (no result: ROMK primary)
COc1ccc(S(=O)(=O)Nc2ccc(CC#N)cc2)cc1	none (no result: ROMK primary)
CC(=O)Nc1ccc(S(=O)(=O)NCC2CCC(C(=O)NC(C)c3ccc4c(c3)OCCO4)CC2)cc1 (centres undefined)	none
CCc1ccc(NC(=O)C(CC)c2ccccc2)cc1 (centres undefined)	S1P3 antag-1 29 | S1P3 antag-2 inactive
N#Cc1nc(Cc2ccccc2)oc1NCc1cccnc1	none (no result: ROMK primary)
O=C(C1CCN(S(=O)(=O)c2cnc[nH]2)CC1)N1CCc2ccccc2C1	none (no result: ROMK primary)
O=C(OCC(=O)C12CC3CC(CC(C3)C1)C2)c1cccnc1Cl	none
CCOC(=O)c1sc(=S)n(-c2ccccc2Cl)c1SC	RAM inhibit 8.8 (no result: S1P3 antag-1, ROMK primary)
CC(C)CC(=O)NC(=S)Nc1nc(-c2ccc(Cl)cc2)cs1	none (no result: ROMK primary)
O=C(Nc1c(Cl)ccc2nsnc12)c1cccnc1	none (no result: ROMK primary)
CCOc1ccc(NC(=S)N2CCc3cc(OC)c(OC)cc3C2COc2ccc3c(C)cc(=O)oc3c2)cc1 (centres undefined)	RAM inhibit 9.9 (no result: ROMK primary)

Screening data deposited in PubChem by several laboratories.
